{
  "source": "PubChem BioAssay (NCATS)",
  "note": "Results filed as inconclusive are left out. A number with no mark means an inactive call. Active and inactive are the calls of the source. Calls follow the shape of the dose curve; as a rule, active = well fitted inhibition curve with a large enough effect; inconclusive = small, poorly fitted or top-dose-only effect; inactive = flat fitted curve, though single readings scatter. % is scaled to controls: 0 for no effect and ±100 for the full control effect; potency is read from the fitted curve at half-maximal effect.",
  "data": [
    {"test": "P-glycoprotein substrates identified in KB-8-5-11 adenocarcinoma cell line, qHTS therapeutic library screen (AID 1346987); also: nearly all actives have a fitted effect of over 65% in size", "conditions": "KB-8-5-11 (P-gp overexpressing) viability, CellTiter-Glo, 72 h; series mostly up to 44.5 µM; activity change, negative = cytotoxicity: at the top concentration", "outline": "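Human cervical adenocarcinoma KB-8-5-11 cells, selected in colchicine to over-express P-gp and assayed without it, were exposed for 72 h to titrated compounds. An ATP-based luminescent viability signal gave AC50.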", "values": [
      {"smiles": "C/C(=C/CO)CCC1C(C)CCC2C(C)(C)CCCC12C", "note": "(stereo not given)", "activity change, negative = cytotoxicity": "7.09%"},
      {"smiles": "C=C1CC[C@@H](O)[C@]2(C)CC[C@H]3C(=C)C(=O)O[C@@H]3[C@@H]12", "activity change, negative = cytotoxicity": "-14.7%"},
      {"smiles": "CC(C)Oc1ccc(-c2cnc3c(-c4ccnc5ccccc45)cnn3c2)cc1", "activity change, negative = cytotoxicity": "-14.7%"},
      {"smiles": "CN(C)C(=O)COC(=O)c1cc(-c2ccc(C3CCNCC3)cc2)c2ccc(-c3ccc(C(F)(F)F)cc3)cc2c1", "Potency": "18.4 µM (active)"},
      {"smiles": "CCn1c(=O)c(-c2ccc(-c3cncs3)cc2Cl)cc2cnc(Nc3ccc(N4CCN(C)CC4)cc3)nc21", "Potency": "18.4 µM (active)"},
      {"smiles": "Cc1cc(C)nc(SCC(=O)Nc2ncc(Cc3cccc4ccccc34)s2)n1", "activity change, negative = cytotoxicity": "-17.4%"},
      {"smiles": "O=C[C@H](O)[C@@H](O)[C@H](O[C@H]1O[C@H](CO)[C@@H](O[C@H]2O[C@H](CO)[C@@H](O)[C@H](O)[C@H]2O)[C@H](O)[C@H]1O)[C@H](O)CO", "activity change, negative = cytotoxicity": "-3.61%"},
      {"smiles": "COC(=O)/C=C/C=C/C(=O)OC1C=C2COC(=O)C2(O)C2(C)CCCC(C)(C)C12", "note": "(stereo not given)", "activity change, negative = cytotoxicity": "3.63% [at 17.3 µM]"},
      {"smiles": "CCC(C)(OC(C)=O)C(=O)O[C@H]1[C@H](OC(C)=O)[C@]2(CO)[C@H](O)[C@H](O)[C@]3(C)C(=CCC4[C@@]5(C)CC[C@H](O[C@@H]6O[C@H](C(=O)O)[C@@H](O)[C@H](O[C@@H]7OC[C@H](O)[C@H](O[C@@H]8OC[C@H](O)[C@H](O)[C@H]8O)[C@H]7O)[C@H]6O[C@@H]6O[C@H](CO)[C@@H](O)[C@H](O)[C@H]6O)C(C)(C)C5CC[C@]43C)[C@@H]2CC1(C)C", "note": "(stereo not given in full)", "activity change, negative = cytotoxicity": "-29% [at 9.29 µM]"},
      {"smiles": "O=C(NC1(c2ccccc2)CC1)c1c(CN2CCC(N3CCCCC3)CC2)c(-c2cccc(C(F)(F)F)c2)nc2cc(Br)ccc12", "Potency": "23.1 µM (active)"},
      {"smiles": "O=P(O)(O)OC(Cn1cncn1)(Cn1cncn1)c1ccc(F)cc1F", "activity change, negative = cytotoxicity": "9.23%"},
      {"smiles": "CC(C)c1ccc(NC(=O)Cn2cnc3c2c(=O)n(C)c(=O)n3C)cc1", "activity change, negative = cytotoxicity": "-8.73%"},
      {"smiles": "O=C(O)CCc1nccc2c1[nH]c1ccccc12", "outcome": "inactive"},
      {"smiles": "C=CC(=O)Nc1cc(-n2c(=O)ccc3cnc4ccc(-c5ccc(NS(C)(=O)=O)cc5)cc4c32)ccc1C", "outcome": "inactive"},
      {"smiles": "CC1(C)CC[C@]23CO[C@@]4(CCC5[C@@]6(C)CC[C@H](O[C@@H]7OC[C@H](O[C@@H]8O[C@H](CO)[C@@H](O)[C@H](O)[C@H]8O[C@@H]8OC[C@@H](O)[C@H](O)[C@H]8O)[C@H](O)[C@H]7O)[C@@](C)(CO)C6CC[C@@]5(C)[C@]4(C)CC2=O)[C@@H]3C1", "note": "(stereo not given in full)", "activity change, negative = cytotoxicity": "-22.9% [at 9.29 µM]"},
      {"smiles": "Cc1ccc(-c2ncccn2)c(C(=O)N2C[C@H](COc3ccc(F)cn3)CC[C@H]2C)c1", "activity change, negative = cytotoxicity": "-20.4%"},
      {"smiles": "C[C@@H]1C[C@H]2C3C[C@H](F)C4=CC(=O)C=CC4(C)[C@@]3(F)[C@@H](O)CC2(C)[C@@]1(O)C(=O)COC(=O)C(C)(C)C", "note": "(stereo not given in full)", "activity change, negative = cytotoxicity": "-14.2%"},
      {"smiles": "CC(=O)OC1CCC2(C)C(CCC3(C)C2CC=C2C4C(C)C(C)CCC4(C)CCC23C)C1(C)C(=O)O", "note": "(stereo not given)", "activity change, negative = cytotoxicity": "-10.4% [at 17.3 µM]"},
      {"smiles": "O=C(CCl)Nc1cccc(NC2=NS(=O)(=O)c3ccccc32)c1", "Potency": "18.4 µM (active)"},
      {"smiles": "CC(C)C[C@@H]1NC(=O)[C@@H](Cc2ccccc2)NC(=O)C(CCCCCC(=O)C2CO2)NC(=O)[C@@H]2CCCCN2C1=O", "note": "(stereo not given in full)", "Potency": "3.99 µM (active)"},
      {"smiles": "COc1ccc([C@H]2OC[C@H]3O[C@@H](O[C@H]4[C@@H]2NC[C@@H]4O)[C@H](O)[C@H]3O)cc1", "Potency": "1.61 µM (active)"},
      {"smiles": "C=CC(C)(O)CC/C=C(/C)COC(=O)C(C)C1CCC(C)(C=C)O1", "note": "(stereo not given)", "activity change, negative = cytotoxicity": "-19%"},
      {"smiles": "C[C@@H]1O[C@@H](O[C@H]2[C@H](OC(=O)[C@]34CCC(C)(C)C[C@H]3C3=CCC5[C@@]6(C)C[C@H](O)[C@H](O[C@@H]7O[C@H](CO)[C@@H](O)[C@H](O)[C@H]7O)[C@](CO)(C(=O)O)C6CC[C@@]5(C)[C@]3(C)C[C@H]4O)OC[C@H](O)[C@@H]2O)[C@H](O)[C@H](O)[C@H]1O[C@@H]1OC[C@@H](O)[C@H](O[C@@H]2OC[C@](O)(CO)[C@H]2O)[C@H]1O", "note": "(stereo not given in full)", "Potency": "2.45 µM (active)"},
      {"smiles": "CC1(C)CC[C@]2(C(=O)O[C@@H]3O[C@H](CO)[C@@H](O)[C@H](O)[C@H]3O)CC[C@]3(C)C(=CCC4[C@@]5(C)CC[C@H](O[C@@H]6O[C@H](C(=O)O)[C@H](O)[C@H](O)[C@H]6O)C(C)(C)C5CC[C@]43C)[C@@H]2C1", "note": "(stereo not given in full)", "outcome": "inactive [at 17.3 µM]"},
      {"smiles": "COc1cc2c(Nc3cc(F)c(Cl)c(Cl)c3)ncnc2cc1OCC1CCCN(C)CCC1", "Potency": "16.4 µM (active)"}
    ]}
  ]
}
